AI-2 QS modul: Vibrio harveyi AI-2 quorum sensing modulation. Vibrio harveyi JMH597 AI-2 luminescence/OD600 ratio, 9 h; stronger effect = lower value; strain lacks LuxN and CqsS sensors; 0 = neutral-control median. 0.4% of 300,000 active. activity change, % at 7.5 µM. AID 2094; in the data active = activity change below about -75%, passing the limit was not always enough;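 note: luminescence divided by OD600 gain over 9 h not by final OD600 alone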
PG9 binder: small molecules binding HIV-1 gp120 antibody PG9. TR-FRET gp120-PG9 antibody binding. inhibition, % at 6.7 µM. 0.43% of 360,000 active. AID 624416; in the data active = inhibition above about 8.5%
GAA850 FXN act: activators of GAA850 frataxin (FXN) promoter. activation, % at 6 µM. 0.56% of 360,000 active. HEK293 lucGAA850 FXN promoter luciferase reporter, 24 h; percent of 10 µM SAHA response. AID 540364;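 active = activation above the average of all compounds screened plus 3 SD, cutoff fixed separately per campaign, cut at about 7.5% in these data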
HSP90 inh: HSP90 refolding inhibition in rabbit reticulocyte lysate | luciferase refolding luminescence, 3 h | inhibition, % at 5.6 µM | 0.91% of 290,000 active;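 active = inhibition above the screen-wide mean plus 3 SD, computed separately per campaign, cut at about 16% in these data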;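 note: inhibitors lower the luminescence because luciferase stays unfolded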
HSF1 inhib: HSF1 inhibition | NIH3T3-HGL HSE-luciferase, MG132-induced, luminescence 8 h; stronger effect = lower value | activity change, negative = inhibition, % at 7.5 µM (by protocol) | 0.77% of 300,000 active | AID 2098;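 active = more than half of replicate wells show activity change below -50%, luminescence cut by over half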;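 note: luciferase reports HSF-1 transcriptional activity via heat shock element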
SMARCA2 act: activators of SMARCA2 function | MG213 cells, MMTV-luciferase reporter, dexamethasone, overnight | activation, % at 9.1 µM | 1% of 370,000 active | AID 652017; in the data active = activation above about 7.8%
A number is an active result; i = inactive; nt = not tested or not shown. This is a sample that favours compounds with a hit; in the whole collection about 3.4% have one here.

SMILES	AI-2 QS modul	PG9 binder	GAA850 FXN act	HSP90 inh	HSF1 inhib	SMARCA2 act
COc1ccc(-c2nc(-c3ccncc3)no2)cc1	i	i	i	21	i	i
O=C(O)CSc1nc(-c2ccccc2)nc2c1oc1ccccc12	i	i	i	i	-68	i
Cc1cccc(NC(=O)CSc2ncnc3sc(C)c(C)c23)n1	i	i	i	i	i	i
O=C1c2cccnc2Oc2ccc(Cl)cc2N1Cc1ccc(F)cc1	i	i	i	i	-79.1	i
O=S1(=O)CCSC[C@@H](CN2CCN(c3ccccc3)CC2)N1	nt	i	nt	nt	nt	i
O=C(CSc1nnc(-c2ccccc2)n1-c1ccc(Cl)cc1)Nc1ccc(OCc2ccccc2)cc1	nt	nt	nt	nt	nt	i
Cn1ncc2c(O/N=C(\N)c3ccc(C(C)(C)C)cc3)ncnc21	i	nt	i	i	-92	nt
O=S(=O)(c1ccc(N2CCN(c3ccc(F)cc3)CC2)cc1)N1CCCC1	i	i	i	i	i	i
C(=N\NC1=Nc2cccc3cccc1c23)/c1ccccn1	i	i	i	i	-71.3	i
O=S1(=O)CC2c3ccc(F)cc3CN2CN1C1CCCC1 (stereo unspecified)	nt	nt	nt	nt	nt	i
O=C(c1nnsc1S(=O)(=O)c1ccc(Cl)cc1)N1CCOCC1	i	i	i	i	-80	i
COc1ccccc1CN1CCCC(CN(CCN(C)C)C(=O)C2CCCC2)C1 (stereo unspecified)	i	i	i	i	-62	i
COc1cccc(NC2SC(=O)N(c3ccccc3)C2=O)c1 (stereo unspecified)	i	i	i	i	i	8.0
Cc1ccc(C2C(=O)N(C3CCCC3)CC(=O)N2C2CCCCC2)cc1 (stereo unspecified)	i	i	i	i	i	i
Cc1c(/C(O)=C2\C(=O)C(=O)N(CCCN(C)C)C2c2ccccc2)cnn1-c1ccccc1 (stereo unspecified)	nt	i	i	42	nt	i
CCN1CCN(C(=S)NC(=O)c2cccs2)CC1	i	i	i	i	i	i
O=C(Nc1cccc(Cl)c1Cl)c1snnc1-c1ccccc1	i	i	i	i	-86	i
Nc1ccc(S(=O)(=O)N2CCC(Cc3ccccc3)CC2)cc1	i	i	i	i	-55	i
CCCC(=O)Nc1cnc(NC(=O)c2cccc(F)c2)cc1C	i	i	i	17	i	i
Cc1ccc2c(c1)sc(-c1ccc(N(C)C)cc1)[n+]2C	i	i	i	i	i	i
COC(=O)CS(=O)(=O)c1nnc([C@H](Cc2ccccc2)NC(=O)OC(C)(C)C)o1	i	i	15	i	i	i
COC(=O)c1ccc(CN2CCN(CCc3ccccc3)C(CCO)C2)cc1 (stereo unspecified)	i	i	i	i	-72	i
CC1OC(Nc2cccc3ccccc23)C(O)C(O)C1O (stereo unspecified)	i	i	i	i	-96	i
Cc1ccc(CC(=O)Nc2ccc(S(=O)(=O)Nc3ncccn3)cc2)cc1	-92	i	i	i	i	i
O=S1(=O)c2ccc(Br)cc2OC[C@@H](c2ccccc2)N1Cc1cn(CCC2OCCCO2)nn1	nt	nt	nt	nt	nt	i
SMILES	AI-2 QS modul	PG9 binder	GAA850 FXN act	HSP90 inh	HSF1 inhib	SMARCA2 act
CCN=C1NC(c2ccc(Cl)cc2)C(C(=O)OC)=C(C)N1Cc1cccc(C(F)(F)F)c1 (stereo unspecified)	nt	i	nt	nt	nt	i
O=C1C(C=Nc2ccccc2O)=C(O)c2ccccc21	i	i	i	17	i	i
CCN(CC)S(=O)(=O)c1cccc(NC(=O)COc2ncnc3sccc23)c1	i	i	i	i	i	i
O=C(Oc1c(Cl)cc(Cl)c2cccnc12)c1ccco1	-87.7	i	i	i	i	i
CN[C@H]1C[C@@H](c2ccccc2)N(C(C)=O)C[C@H]1CO	nt	i	nt	nt	nt	i
COc1ccc(NC(=O)CSc2nnc(Cn3cnc([N+](=O)[O-])n3)n2C)cc1	i	i	i	i	i	11.2
Cc1cc(C)n(-c2nc(Nc3ccccc3)nc(-n3nc(C)cc3C)n2)n1	i	i	i	i	i	i
CC(OC(=O)CN1C(=O)NC(C)(C)C1=O)C(=O)c1ccccc1 (stereo unspecified)	i	i	i	i	i	i
CC(C)N1CCCCC(NC(=O)c2ccccc2)C1=O (stereo unspecified)	nt	nt	nt	nt	nt	i
COc1ccc(-c2nc(-c3cccnc3)no2)cc1	i	i	i	i	i	i
Cc1ccccc1CS(=O)(=O)c1ncc(Cl)c(C(=O)Nc2ccc(F)cc2)n1	i	i	i	i	i	i
CCC(=O)N1CCc2cc(S(=O)(=O)NCCC(=O)Nc3ccccc3C)ccc21	i	i	i	i	-65	i
O=S1(=O)c2c(NCc3ccco3)cccc2Oc2ccccc2CN1Cc1cn(Cc2ccccc2C(F)(F)F)nn1	nt	nt	nt	nt	nt	i
Cc1ccc(OC2CCN(C(=O)[C@@H](Cc3ccccc3)NC(=O)[C@H]3O[C@@H](n4ccc(=O)[nH]c4=O)[C@H](O)[C@@H]3O)CC2)cc1	nt	i	nt	nt	nt	i
CCC(C)C(=O)OC1CCC=C2C=CC(C)C(CCC3CC(O)CC(=O)O3)C21 (stereo unspecified)	nt	i	i	nt	i	i
CCOc1ccc(NC(=O)n2ncc3c(C)cccc32)cc1	i	i	i	i	i	i
Cc1cccc(-c2cccc3c4c([nH]c23)[C@@H]2C[C@H](N(C)C(=O)C3CCCCC3)[C@H]([C@H](C)O)CN2CC4)c1	nt	nt	nt	nt	nt	i
O=C(C(=O)N1CCN(C(=O)c2ccccc2C(F)(F)F)CC1)c1cccc(C(F)(F)F)c1	nt	i	nt	nt	nt	i
CN1CCN(CC(=O)N2N=C(c3cccs3)CC2c2ccco2)CC1 (stereo unspecified)	i	i	i	i	-57.5	i
COC(=O)c1ccccc1NC(=O)CCNC(=O)Cn1cnc2ccccc2c1=O	i	i	i	i	i	i
CCCCOc1ccc(C(=O)NC2CCCCN(Cc3cccc(C(F)(F)F)c3)C2=O)cc1 (stereo unspecified)	nt	nt	nt	nt	nt	i
O=c1oc2ccccc2cc1-c1cn2ccccc2n1	i	i	i	56	i	i
CC(=NNc1cc(C)c2cc(C)ccc2n1)c1ccccn1	nt	i	nt	nt	nt	i
Fc1ccc2nc(Nc3nc4c(F)cc(F)cc4s3)sc2c1	i	i	i	i	i	i
CCOC(=O)c1nn(-c2ccc(F)cc2)c(=O)cc1OCC(=O)Nc1cccc(C)c1	i	11	i	nt	i	i
SMILES	AI-2 QS modul	PG9 binder	GAA850 FXN act	HSP90 inh	HSF1 inhib	SMARCA2 act
O=C(N[C@H](C(=O)N1CCC[C@H]1C(=O)NCCc1ccccc1Cl)c1ccccc1)C1CCCC1	nt	i	nt	nt	nt	i
Cn1c(=O)c2cn(-c3ccc4c(c3)OCCO4)cc2n(C)c1=O	i	i	i	i	-66.8	i
Cc1ccccc1NC(=O)c1nc(S(C)(=O)=O)ncc1Cl	nt	i	18	i	i	i
NS(=O)(=O)c1ccc(NC(=O)COC(=O)C2CCCCC2)cc1	i	i	i	i	i	i
CCOC(=O)c1cccc(NC(=O)Cn2cc3c(n2)CCC(C)C3)c1 (stereo unspecified)	-77	i	i	i	i	i
Cc1ccccc1CN1CCN(C(=O)CC(C)C)CC1	i	i	i	i	-86	i

Screens deposited in PubChem by several laboratories.
